D1 antag: Antagonist of Human D 1 Dopamine Receptor: qHTS. D(1A) dopamine receptor (Homo sapiens), P21728. 3.2% of 360,000 active. activity change, negative = inhibition, % at 10 µM. AID 504652, 2011. HEK293 TREx D1 cells, calcium flux, dopamine EC80; hits give low values; in the data active = activity change below about -30%; also: % is scaled to controls: 0 for no effect and ±100 for the full control effect
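Inducible Hek293 Trex D1 cells (tetracycline, overnight, 30 C). Calcium dye 30–90 min RT. Antagonist mode: EC80 dopamine added after 180 s compound read.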
D1 PAM: Potentiators of Human D1 Dopamine Receptor: qHTS. D(1A) dopamine receptor (Homo sapiens), P21728. HEK293 TREx D1 cells, calcium flux, dopamine EC20 potentiation. potentiation, % at 10 µM. 0.036% of 360,000 active. AID 504651, 2011; in the data active = potentiation above about 30%; also: 0% is about no effect
DRD3 antagonist: qHTS of D3 Dopamine Receptor Antagonist: qHTS | D(3) dopamine receptor (Homo sapiens), P35462 | D3R cells, DiscoveRx beta-arrestin luminescence, antagonist mode; hits give low values | max response, negative = inhibition, % | 2.5% of 360,000 active; in the data active = max response below about -50%; inconclusive = no clear call, values can overlap the other calls; also: % is scaled to controls: 0 for no effect and ±100 for the full control effect
Target sequence (P35462 whole entry, looked up): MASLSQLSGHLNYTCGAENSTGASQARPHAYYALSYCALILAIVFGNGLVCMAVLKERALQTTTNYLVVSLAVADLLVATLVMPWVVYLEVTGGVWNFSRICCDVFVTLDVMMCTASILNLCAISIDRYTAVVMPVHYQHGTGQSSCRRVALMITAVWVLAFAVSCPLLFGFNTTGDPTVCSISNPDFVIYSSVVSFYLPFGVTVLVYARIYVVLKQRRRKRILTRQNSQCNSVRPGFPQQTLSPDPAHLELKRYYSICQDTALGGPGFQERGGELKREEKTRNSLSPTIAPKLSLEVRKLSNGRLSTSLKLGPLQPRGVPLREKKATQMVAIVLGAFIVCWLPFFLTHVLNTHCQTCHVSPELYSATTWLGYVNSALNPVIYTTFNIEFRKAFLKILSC
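Cells expressing the human receptor were seeded at 1500 cells/well, incubated overnight at 37 degrees C in 5% CO2, then exposed to library compounds with dopamine controls for 90 minutes at 37 degrees C before luminescent detection.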
D3 ag: qHTS of D3 Dopamine Receptor Agonist: qHTS; max activation, %; D(3) dopamine receptor (Homo sapiens), P35462; AID 652048, 2013; 0.58% of 410,000 active; D3R DiscoveRx beta-arrestin cells, luminescence, 90 min; in the data active = max activation above about 30%; also: 0% is about no effect
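Agonist-mode cell screen: cells plated at 1500/well and incubated overnight at 37 °C, then exposed to library compounds for 90 min at 37 °C. Detection reagent was added for 30–60 min at room temperature, and luminescence was read.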
D1 agonist: Allosteric Agonists of the Human D1 Dopamine Receptor: qHTS | activation, % at 2 µM | AID 504660, 2011 | 1% of 360,000 active | HEK293 T-REx D1 cells, calcium flux, agonist mode; in the data active = activation above about 30%; also: 0% is about no effect
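Tetracycline-induced HEK293 TREx D1 cells, force-coupled to calcium signalling, were dye-loaded with a no-wash calcium kit. Compound was pin-added after a 10 s baseline. Fluorescence was read kinetically at 1 cycle/s for 180 s, with calcium rises flagged as agonism.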
* marks the source's active call; other numbers are inactive results; ? = inconclusive; / = no result shown; ! = not active in a repeat. Rows were chosen to be rich in hits. Some 6.1% of all compounds tested hit in one or more screens of this group.

SMILES	D1 antag	D1 PAM	DRD3 antagonist	D3 ag	D1 agonist
COc1ccc(-c2oc(=O)c3cc(OC)c(OC)cc3c2C(F)(F)F)cc1	/	-5	21	62*	1
Cc1cccc(-n2c(=O)c3ccccc3n(Cc3ccc(F)cc3)c2=O)c1	-8	0	/	1	0
CC(=O)Nc1ccc(S(=O)(=O)N(C)CC(=O)NC2CCCCCCC2)cc1	/	/	-9	-10	/
COc1cccc(N2CC(C(=O)Nc3ccc(F)cc3)CC2=O)c1 (stereo unspecified)	3	-4	-2	-4	10
O=C(COC(=O)c1ccccc1C(=O)c1ccc(Cl)c([N+](=O)[O-])c1)NC1CC1	-41*	-9	-66*	-18	-1
C=CCn1c(SCC(=O)Nc2sccc2C(N)=O)nc2ccc(Cl)cc2c1=O	-12	-1	106	19	1
O=C(N/N=C/c1ccc([N+](=O)[O-])o1)c1ccc(NS(=O)(=O)c2cccs2)cc1	-89*	-3	-17	-18	1
Cc1ccc(C(=O)NC2CC3CCCC(C2)N3C(=O)NC2CCCCC2)cc1 (stereo unspecified)	5	3	/	/	2
COc1ccc(OCCNC(=S)Nc2cccc3ccccc23)cc1	-39*	-4	12	-25	3
O=S(=O)(Nc1ccc(Cc2ccncc2)cc1)c1ccc(Br)cc1	-73*	-7	28	-8	11
CCOC(=O)C1(Cc2cccc(OC)c2)CCN(CCO)CC1	-1	-7	6	5	2
Cn1c(-c2ccccc2F)cc2onc(-c3ccccc3)c2c1=O	10	-1	-30	-60	-1
CC1(C)CC(=O)c2cc(C(=O)Nc3ccc(Br)cc3)c(=O)[nH]c2C1	-5	0	/	3	1
Cc1onc(-c2ccccc2)c1C(=O)NNC(=S)NC(=O)c1ccc(Cl)cc1Cl	58	16	-21	5	308*
CCOC(=O)N1CCC(=C2c3ccc(Cl)cc3CCc3cccnc32)CC1	28	-1	126	52*!	5
CCSc1nnc(NC(=O)NCC(F)(F)F)s1	-6	-4	-83*	-14	1
O=c1nc(/C=C/c2cc([N+](=O)[O-])ccc2Cl)cc(C(F)(F)F)[nH]1	2	11	-69*	-12	0
COC(=O)CSc1nc2sc3c(c2c(=O)n1Cc1ccccc1)CCC(C(C)(C)C)C3 (stereo unspecified)	5	-1	/	-7	1
O=C1CCCCN1CCCC(=O)N1CCCC(Nc2ccccc2)C1 (stereo unspecified)	-51*	-5	0	9	7
CN1CCN(S(=O)(=O)c2cccc(C(=O)Oc3ccc(C(C)(C)C)cc3)c2)CC1	-30*	-4	-25	-7	7
CCOC(=O)N1CCN(C2CC(=O)N(c3ccc(Oc4ccccc4)cc3)C2=O)CC1 (stereo unspecified)	-9	-3	15	53*	8
Cc1ccc(NC(=O)c2ccc(Cl)cc2Cl)c(C(=O)c2ccccc2)c1	7	-2	/	-5	1
COc1ccccc1N1CCN(C(=O)C(=O)c2c[nH]c3ccccc23)CC1	-30*	3	-19	-3	7
COc1ccc(NC(=O)/C(C#N)=C/c2ccc(C)o2)cc1	-14	0	/	5	-2
CC(C)N(Cc1ccccc1)C(=O)Cn1ncc2c([nH]c3ccccc32)c1=O	0	-3	/	2	-1
SMILES	D1 antag	D1 PAM	DRD3 antagonist	D3 ag	D1 agonist
Cc1ccccc1C(=O)Nc1cccc(-c2ccc(N3CCOCC3)nn2)c1	-37*	-1	-1	1	5
O=C(CN1CCN(c2ccccc2)CC1)c1ccc2cc[nH]c2c1	-36*	-6	-63*	2	5
Cc1[nH]c2ccccc2c1/C=C/c1nc2ccccc2c(=O)n1CCO	-13	7	15	2	4
CCC(=O)c1ccc(OC(=O)c2ccc(Br)o2)cc1	/	/	-14	2	/
Cc1cccc(N2CCN(C(=O)c3cc4c(=O)n(C)c5ccccc5c4s3)CC2C)c1 (stereo unspecified)	-14	-1	/	7	-1
O=C(c1ccco1)N1CCN(Cc2nnc(-c3cccc(Cl)c3)o2)CC1	5	-3	-7	37*	2
COc1ccc(N2CCN(S(=O)(=O)c3ccc4c(c3)CCCN4C(C)=O)CC2)cc1	-11	-5	/	0	3
Cc1sc2nc(SCc3ccc(C(=O)O)cc3)n(Cc3ccco3)c(=O)c2c1C	14	-1	146	84*	-1
Cc1cccc2c1-c1sc(C(=O)N(C)c3cccc(Cl)c3)cc1CO2	20	-4	/	-1	7
O=S(=O)(Nc1ccc(-n2cccc2)cc1)c1ccc(Cl)c(Cl)c1	-5	-8	2	0	1
COC(=O)C1=C(C)Nc2nc(-c3ccccc3)nn2C1c1ccc(C)o1 (stereo unspecified)	-57*	-10	-12	3	2
Cc1ccc(CNC(=O)C2CCCN(S(=O)(=O)c3ccc4c(c3)oc(=O)n4C)C2)cc1 (stereo unspecified)	-23	-4	/	6	2
Cc1ccc(S(=O)c2ccc(NC(=O)C3CC3)cc2C#N)cc1 (stereo unspecified)	-31*	-9	-11	3	25
Cc1nc([N+](=O)[O-])c(Br)n1CC(=O)c1ccc(Cl)cc1	-7	-5	-29	-2	6
Cc1ccc(S(=O)(=O)N(CC(=O)N/N=C/c2cccc(C)c2)c2cccc3cccnc23)cc1	-30*	-10	-13	6	3
Cc1ccc(S(=O)(=O)N2CCC(=O)N2)cc1	-68*	-11	-30	1	2
CCN(CC)c1ccc(C(=O)OCc2cc(=O)oc3cc(O)ccc23)cc1	-33*	-11	6	-2	2
COc1ccc(CCNc2nc3cc(OC)c(OC)cc3c3nc(-c4cccnc4)nn23)cc1OC	32	3	/	-11	2
Cc1ccc2cc3c(nc2c1)N(Cc1ccco1)CC3	-17	-8	-56*	1	14
COc1cccc(NC(=O)c2oc3ccc(S(=O)(=O)N4CCC5(CC4)OCCO5)cc3c2C)c1	-6	0	/	7	-2
CSc1nsc(/C=C/Nc2ccc(O)cc2C)c1C#N	8	-2	-55*	-3	2
Cc1cc(C(C)(C)C)ccc1OCCCCN1CCCC1	-13	4	-11	-15	30
CN(CC(=O)NC1CCCc2ccccc21)C1CCCCC1 (stereo unspecified)	-2	-2	-51*	-12	2
Cc1cc(-c2ccc(C)c(S(=O)(=O)NCc3cccs3)c2)on1	-13	-4	/	-8	2
COc1cc(NC(=O)Cc2c(C(=O)O)n(C)c3ccccc23)cc(OC)c1OC	-106*	-10	5	2	1

High-throughput results deposited in PubChem BioAssay by National Center for Advancing Translational Sciences (NCATS).
